Test results published in PubChem BioAssay.
For some assays here: Entries with a potency or affinity are not part of this list. The source made the active and inactive calls. Unless noted, how the calls were made is not given here.

target: Protein kinase 7 (PK7), Plasmodium falciparum 3D7 (PF3D7_0213400) (UniProt Q7YTF7); assay: inhibition of Plasmodium PK7 catalytic activity – biochemical, TCAMS antimalarial set, Kinase-Glo luminescence (AID 1159587); settings: recombinant PfPK7, Kinase-Glo ATP depletion luminescence
Sequence (Q7YTF7 1-343): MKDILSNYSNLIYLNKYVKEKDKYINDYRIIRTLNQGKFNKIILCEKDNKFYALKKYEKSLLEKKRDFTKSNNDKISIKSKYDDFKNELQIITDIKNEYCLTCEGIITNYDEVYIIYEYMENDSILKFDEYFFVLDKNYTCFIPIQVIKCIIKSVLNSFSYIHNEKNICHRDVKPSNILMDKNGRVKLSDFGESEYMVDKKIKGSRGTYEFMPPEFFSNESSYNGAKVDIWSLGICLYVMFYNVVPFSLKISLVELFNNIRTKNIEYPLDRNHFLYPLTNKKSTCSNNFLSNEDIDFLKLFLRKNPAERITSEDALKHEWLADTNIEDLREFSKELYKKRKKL

outcome, inactive:
Cc1ccc2c(-c3ccc([N+](=O)[O-])o3)cc(C)nc2c1
COc1ccc2nc(C)cc(Nc3ccc(Cl)c(Cl)c3)c2c1
COc1cc(NCCCCCNc2cc(Cl)nc3ccccc23)nc2ccccc12
COc1ccc(CN2CCCC(Nc3ccc(F)c(F)c3)C2)c(O)c1 (stereo not given)
Cc1cc(N[C@@H](CC(C)C)C(=O)NCc2cccc(F)c2)nc(NCCc2ccccc2)n1
Cc1ccc(O)c(C(=O)c2cc(C(=O)Nc3ccccc3C)c(=O)n(-c3ccccc3C)c2)c1
COc1ccc2nc(C)cc(NN=Cc3cccc([N+](=O)[O-])c3)c2c1
C=CCOC(=O)N1CCC(CNCc2cccc(-c3cccc(-c4nc5c(C)cccc5[nH]4)c3)c2)C1 (stereo not given)
Cc1[nH]c(C)c(-c2ccc(OCc3cc(F)cc(F)c3)nc2)c(=O)c1Cl
COc1ccc(O)cc1/C=N/Nc1ccnc2cc(Cl)ccc12
Cc1cnc(NCC2CCCCC2)nc1N[C@@H](CC(C)C)C(=O)Nc1ccccc1
CN(C)CCN(C)Cc1ccc(-c2cccc(NC(=O)c3ccc(Cl)cc3)c2)cc1
C=CCn1c(Sc2ccc(C#N)c([N+](=O)[O-])c2)nnc1-c1cc(OC)cc(OC)c1
Cc1cccc2[nH]c(-c3cccc(-c4ccc(NC(=O)CC5NC(=O)c6ccccc65)cc4)c3)nc12 (stereo not given)
Fc1ccc2nc(-c3ccc(-c4ccc(CN5CCC(CCN6CCCCC6)CC5)cc4)cc3)[nH]c2c1
CC(C)Oc1cc2c(cc1NS(=O)(=O)c1ccc(-c3ccc(Cl)s3)cc1F)CCN(C)CC2
COc1cc2c(cc1C(F)(F)F)N(C(=O)Nc1cc(F)cc(-c3cncnc3)c1)CC2
Cc1cccc(C)c1CNc1ccnc2cc(Br)ccc12
CN1CCN(c2cc3c(cc2Br)CCN3C(=O)Nc2ccc(-c3cnc4ccccc4c3)cc2)CC1
COCCCNC(=O)[C@H]1CNCCN1C(=O)c1ccccc1
COc1ccc2nccc([C@@H](O)CN3CCC(NCc4ccc5c(c4)NC(=O)CS5)CC3)c2n1
O=C(/C=C/c1ccc(Cl)c(Cl)c1)NCCCCCN1CCCN(C(=O)Nc2ccc([N+](=O)[O-])cc2)CC1
CCn1ccc2c(N3CCCS3(=O)=O)cc(C(=O)N[C@@H](Cc3ccccc3)[C@H](O)CNC3CCCCC3)cc21
CC(=O)Nc1ccc(CN2CCCN(c3cc(NC(=O)c4cccc(C)c4)ccn3)CC2)cc1
CCN(CC)C(=NC(N)=NCCCCCCN=C(N)N=C(Nc1ccc(Cl)cc1)N(CC)CC)Nc1ccc(Cl)cc1
CCC(ON1C(N)=NC(N)=NC1(C)C)c1ccc(Cl)cc1 (stereo not given)
NC(N)=NN=Cc1cc2ccccc2c2ccccc12
COc1ccc(C=NNc2ccnc3cc(F)c(C)cc23)c2ccccc12
CC(CN(C)C)C(=O)Nc1cccc(-c2ccc(-c3nc4ccccc4[nH]3)cc2)c1 (stereo not given)
O=C(Nc1cccc(-c2csc(NC(=O)c3ccc4ccccc4c3)n2)c1)c1ccc2ccccc2c1
Clc1nc2ccccn2c1C=Cc1ccc2ccccc2n1
Cc1[nH]c(C)c(-c2ccc(Nc3ccc(C(F)(F)F)cn3)cc2)c(=O)c1Br
COc1cc(F)c2nccc([C@@H](O)CN3CCC(NCc4nc5c(F)cccc5[nH]4)CC3)c2c1
O=C(Nc1ccc(-c2cccc(-c3nc4ccc(F)cc4[nH]3)c2)cc1)Nc1ccc(F)c(F)c1F
COc1ccc(NC(=O)/C=C/c2cc(Br)ccc2F)cc1OCCN(C(C)C)C(C)C
C[C@@H]1CCC[C@H](C)N1C[C@@H](O)CNS(=O)(=O)c1cccc(C(F)(F)F)c1
Clc1ccc(Cc2nc3ccccc3[nH]2)cc1Cl
CCCCOc1c(CNCCCCCCNCc2ccc3ccccc3c2OCCCC)ccc2ccccc12
O=C(/C=C/c1ccccc1Cl)Nc1ccc(Br)c(OCCN2CCCCC2)c1
CC(C)Cc1nc(N)nc(N)c1-c1ccc(Cl)cc1

target: Calcium-dependent protein kinase 4 (Plasmodium falciparum (isolate 3D7)) (UniProt Q8IBS5); assay: PfCDPK4 kinase inhibitors, biochemical, TCAMS library (AID 1159588; cut-off not given, nearly all actives have IC50 up to about 0.91 µM); settings: recombinant PfCDPK4, Kinase-Glo ATP depletion luminescence
Sequence (Q8IBS5 whole entry, looked up): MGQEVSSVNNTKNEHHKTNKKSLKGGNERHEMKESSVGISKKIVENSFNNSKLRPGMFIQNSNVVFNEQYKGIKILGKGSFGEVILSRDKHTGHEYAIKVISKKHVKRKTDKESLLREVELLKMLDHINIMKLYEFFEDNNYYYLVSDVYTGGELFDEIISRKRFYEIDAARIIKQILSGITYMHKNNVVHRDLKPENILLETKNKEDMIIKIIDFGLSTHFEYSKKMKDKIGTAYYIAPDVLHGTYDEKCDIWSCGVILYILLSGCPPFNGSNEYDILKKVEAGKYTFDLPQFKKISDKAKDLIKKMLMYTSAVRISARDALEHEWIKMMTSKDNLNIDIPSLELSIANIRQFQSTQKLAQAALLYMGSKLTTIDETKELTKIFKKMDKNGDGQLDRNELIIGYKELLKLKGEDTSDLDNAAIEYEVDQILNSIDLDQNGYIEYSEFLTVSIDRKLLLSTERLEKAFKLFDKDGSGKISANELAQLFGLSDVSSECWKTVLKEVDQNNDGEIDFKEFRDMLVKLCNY

outcome, inactive:
Cc1ccc2c(-c3ccc([N+](=O)[O-])o3)cc(C)nc2c1
COc1ccc2nc(C)cc(Nc3ccc(Cl)c(Cl)c3)c2c1
COc1cc(NCCCCCNc2cc(Cl)nc3ccccc23)nc2ccccc12
COc1ccc(CN2CCCC(Nc3ccc(F)c(F)c3)C2)c(O)c1 (stereo not given)
Cc1cc(N[C@@H](CC(C)C)C(=O)NCc2cccc(F)c2)nc(NCCc2ccccc2)n1
Cc1ccc(O)c(C(=O)c2cc(C(=O)Nc3ccccc3C)c(=O)n(-c3ccccc3C)c2)c1
COc1ccc2nc(C)cc(NN=Cc3cccc([N+](=O)[O-])c3)c2c1
C=CCOC(=O)N1CCC(CNCc2cccc(-c3cccc(-c4nc5c(C)cccc5[nH]4)c3)c2)C1 (stereo not given)
Cc1[nH]c(C)c(-c2ccc(OCc3cc(F)cc(F)c3)nc2)c(=O)c1Cl
COc1ccc(O)cc1/C=N/Nc1ccnc2cc(Cl)ccc12
Cc1cnc(NCC2CCCCC2)nc1N[C@@H](CC(C)C)C(=O)Nc1ccccc1
CN(C)CCN(C)Cc1ccc(-c2cccc(NC(=O)c3ccc(Cl)cc3)c2)cc1
C=CCn1c(Sc2ccc(C#N)c([N+](=O)[O-])c2)nnc1-c1cc(OC)cc(OC)c1
Cc1cccc2[nH]c(-c3cccc(-c4ccc(NC(=O)CC5NC(=O)c6ccccc65)cc4)c3)nc12 (stereo not given)
Fc1ccc2nc(-c3ccc(-c4ccc(CN5CCC(CCN6CCCCC6)CC5)cc4)cc3)[nH]c2c1
CC(C)Oc1cc2c(cc1NS(=O)(=O)c1ccc(-c3ccc(Cl)s3)cc1F)CCN(C)CC2
COc1cc2c(cc1C(F)(F)F)N(C(=O)Nc1cc(F)cc(-c3cncnc3)c1)CC2
Cc1cccc(C)c1CNc1ccnc2cc(Br)ccc12
CN1CCN(c2cc3c(cc2Br)CCN3C(=O)Nc2ccc(-c3cnc4ccccc4c3)cc2)CC1
COCCCNC(=O)[C@H]1CNCCN1C(=O)c1ccccc1
COc1ccc2nccc([C@@H](O)CN3CCC(NCc4ccc5c(c4)NC(=O)CS5)CC3)c2n1
O=C(/C=C/c1ccc(Cl)c(Cl)c1)NCCCCCN1CCCN(C(=O)Nc2ccc([N+](=O)[O-])cc2)CC1
CCn1ccc2c(N3CCCS3(=O)=O)cc(C(=O)N[C@@H](Cc3ccccc3)[C@H](O)CNC3CCCCC3)cc21
CC(=O)Nc1ccc(CN2CCCN(c3cc(NC(=O)c4cccc(C)c4)ccn3)CC2)cc1
CCN(CC)C(=NC(N)=NCCCCCCN=C(N)N=C(Nc1ccc(Cl)cc1)N(CC)CC)Nc1ccc(Cl)cc1
CCC(ON1C(N)=NC(N)=NC1(C)C)c1ccc(Cl)cc1 (stereo not given)
NC(N)=NN=Cc1cc2ccccc2c2ccccc12
COc1ccc(C=NNc2ccnc3cc(F)c(C)cc23)c2ccccc12
CC(CN(C)C)C(=O)Nc1cccc(-c2ccc(-c3nc4ccccc4[nH]3)cc2)c1 (stereo not given)
O=C(Nc1cccc(-c2csc(NC(=O)c3ccc4ccccc4c3)n2)c1)c1ccc2ccccc2c1
Clc1nc2ccccn2c1C=Cc1ccc2ccccc2n1
Cc1[nH]c(C)c(-c2ccc(Nc3ccc(C(F)(F)F)cn3)cc2)c(=O)c1Br
COc1cc(F)c2nccc([C@@H](O)CN3CCC(NCc4nc5c(F)cccc5[nH]4)CC3)c2c1
O=C(Nc1ccc(-c2cccc(-c3nc4ccc(F)cc4[nH]3)c2)cc1)Nc1ccc(F)c(F)c1F
COc1ccc(NC(=O)/C=C/c2cc(Br)ccc2F)cc1OCCN(C(C)C)C(C)C
C[C@@H]1CCC[C@H](C)N1C[C@@H](O)CNS(=O)(=O)c1cccc(C(F)(F)F)c1
Clc1ccc(Cc2nc3ccccc3[nH]2)cc1Cl
CCCCOc1c(CNCCCCCCNCc2ccc3ccccc3c2OCCCC)ccc2ccccc12
O=C(/C=C/c1ccccc1Cl)Nc1ccc(Br)c(OCCN2CCCCC2)c1
CC(C)Cc1nc(N)nc(N)c1-c1ccc(Cl)cc1
